# ± gives the standard deviation of the averaged measurements. Whole data set: some 25,000 sequences, median “ln(normalized median fluorescence intensity)” near 7.9, cut for the highest 2% near 11. The list comes from a sample in which the highest values are over-represented; it also holds similar and randomly drawn sequences.
# System: PfAP2-I AP2 domain 3 (GST-tagged)
# Experiment: gcPBM binding intensity (ln(normalized median fluorescence intensity)); higher = stronger DNA binding
# Summary of the method: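 Alexa488 anti-GST antibody, scanned at 488 nm, detected GST-tagged P. falciparum DNA-binding domains that had been expressed in E. coli and incubated for 1 h on an Agilent 4 × 180k array. The array carried primer-extended double-stranded 36-bp intergenic genomic probes and negative controls. Binding intensity is the highest Masliner-normalised natural-log median intensity across replicate spots of either orientation of each probe.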
row,Sequence,gcPBM binding intensity (ln)
1,TGGAAACAATGACACACACACAAAAAAAAAAAAAAA [CACACA_site7494],7.97 ± 0.56
2,GAGAGGTATCAAAAATGTACACATATATATATGTAT [XGTACX_site5611],7.79 ± 0.47
3,CGTTATATCAAAGGAGTGCATTATGAATACGTTTTA [GTGCAC_site9837],11.4 ± 0.65
4,ATGAATAAATGAACATGTACATATATATATATATTA [XGTACX_site5005],7.76 ± 0.47
5,GAAGTAGATGGAAAAGTGCACTGTAATGGTTATATT,10.6 ± 0.035
6,ATTAAGACACATTGCACACGTGCACCCATAGAAAAA [CACACA_site408],11.02 ± 0.099
7,TAAATATTTTTAGATGCATGCAATAATTACCCAAAG [TGCATGCA_site636],8.15 ± 0.78
8,TATGGGTTTATATAGGTGCAATATATGTATATATAA,11.2 ± 0.59
9,TTATAAAAAATTTTAGTGCATATATGATTTATATAT [GTGCAC_site9831],10.1 ± 0.33
10,AAAAGGAGAAATATTGCACACGTGCAAAATGGTATG [CACACA_site4300],11.3 ± 0.085
11,ACCAATAAATATTTGGTGCATACATATATATATATA,10.31 ± 0.064
12,ACTTATATTATAAATTGTACAAATATTATATTTGGT [XGTACX_site1424],7.76 ± 0.54
13,TTCTTGTTCCTGAAAGTGCATATAACAAAAATAACA [GTGCAC_site9635],9.99 ± 0.3
14,ATATATATATAGTGCACACATATAAAATATATATAA [CACACA_site2745],11.29 ± 0.078
15,TATATATATATTTTTTGTACATATTATATAATATAC [XGTACX_site5187],9.025 ± 0.064
16,TAATATAATATATGCACACAAATATGTATATATGTG [CACACA_site2134],8.895 ± 0.049
17,TATGTATTAATGAGAACATGCAAAATAATAAACAAT [TGCATGCA_site362],8.45 ± 0.59
18,ATAAGAATATATAGAGTGCGTTGAAGAATTATAATA,9.89 ± 0.27
19,ATATATATAACAAAAGTGCATTAAGGGGATGCTATA,11.5 ± 0.26
20,GTATATCATTTTGGGGTGCTTAAAAATAATGAATAC,10.4 ± 0.46
21,TTTATAGTTTTTAATAGTACACATATTTTTAAGTAT [XGTACX_site5498],7.89 ± 0.2
22,ATATTTTATATATTTGTGCACAATATTATAATATAT,11.04 ± 0.049
23,AAAATCAAGTAGTATAAAGTAAGTATCATAAAAATA [CACACA_negctrl_site1554],7.63 ± 0.59
24,CCCGTAAATACAAAAAGTACAAAAGTTCATCTTATA [XGTACX_site1154],7.93 ± 0.99

row,Sequence,gcPBM binding intensity (ln)
1,AATATATTTATATAGTGTACATTTTTTATATATGTA [XGTACX_site8142],7.67 ± 0.18
2,AGACAATATCTTATTTGTACATATGTATTCCTCATA [XGTACX_site5757],7.88 ± 0.63
3,AATTTAATATAATGCACACATAAAAAAAAAATCAAA [CACACA_site1],10.9 ± 0.65
4,AAAAAAAAAAAAAACATACACACATTGAACTTTTAT [CACACA_site3251],8.18 ± 0.54
5,TTCTTATTTAATGTATCACACACGAGAATAAAAAAT [CACACA_site8992],7.98 ± 0.48
6,GCATGCACGGAAAAAAGTACATATATAAATTTGGTT [XGTACX_site3393],8.2 ± 0.52
7,TTGTTATGTTTTATTTGTACGTAGGTTTCTATCAAA [XGTACX_site7636],8.12 ± 0.35
8,TAATAATTATTGCACGCACACAAAAACCTATAGATT [CACACA_site2931],11 ± 0.67
9,TTTGAATACTGAATGGTGCAAATTGTTCTCCCCATG,10.9 ± 0.61
10,TAATAATATAAATATGCACACAAATTATTACCCAAA [CACACA_site8805],8.97 ± 0.47
11,TAAACGTTAGTATGTGTGCACATTAGTAATTTAAAA,9.65 ± 0.3
12,ATCCTTTATAAATAAGTGCATATAAAAAATAATATT [GTGCAC_site9759],10.1 ± 0.3
13,AAATATAATATATGCACACATACATACAGATATATA [CACACA_site4235],9.22
14,AAATACTTAACATTGGTGCATATTTGTAAAATTATT [GTGCAC_site9515],10.3 ± 0.55
15,ACATGAAACTATAAACGTACATACATACATATATAT [XGTACX_site5011],8.09 ± 0.6
16,TTATAAAAGACAAAAGTGCATATATACATATGTATA,9.49 ± 0.21
17,TATAATTTTTTTTGGGTGCTTGGGTAAATTTTATTA,8.34 ± 0.42
18,CCTTTTTCTACTTTCTCACACATATTAAGAATTATA [CACACA_site5621],8.29 ± 0.51
19,AATTTAATATAATGCACACATAAAACAAAAACAAAA [CACACA_site529],10.8 ± 0.72
20,TACAAATATATAAAATGTACATATATATACATATTA [XGTACX_site3029],7.46 ± 0.27
21,AAAATATAAAATAATGCACACATAAACAAAAAATCA [CACACA_site8382],10.8 ± 0.96
22,TTAAAATAAAGAAAATGTACATAAATAAAAATAAAG [XGTACX_site2280],8.35 ± 0.45
23,ATCAACATTACATTTAGTACACATATATTTCTATGT [XGTACX_site4436],8.16 ± 0.36
24,TTAAACTTGTTTTGGATGCACTATATAATTCATTTT [GTGCAC_site9549],9.45 ± 0.15

row,Sequence,gcPBM binding intensity (ln)
1,TAGATTATTATACTAGTGCAAATTATTTAAGAAAAA,10 ± 0.34
2,TTTTTTTTTTTTGAAACATGCATTGTTTTATTCTTA [TGCATGCA_site15],7.99 ± 0.85
3,ATTACCAACAGATCTTGTACATATTAAAGCATCTTA [XGTACX_site2361],7.84 ± 0.57
4,ATATATATATATATATGTACATATTGTATTAATTAT [XGTACX_site1919],9.31 ± 0.11
5,AATAAAATTTGCGATGCACACAGAATAGCTAATATG [CACACA_site8983],7.96 ± 0.57
6,TATCATATATGAAGGTGTACGATTTATTATATAAAT [XGTACX_site7010],7.87 ± 0.54
7,AAATTAGACTATAATACACACATAAAAAAAAAATCA [CACACA_site7672],7.79 ± 0.4
8,TATAAATACATACGTACACACAAATATTAAAATATA [CACACA_site5129],7.905 ± 0.007
9,AAAAATAAACAATATATAGTTATATATATATATATA [TGCATGCA_negctrl_site82],9.29 ± 0.69
10,TTATATTAATTTTGTTGTACTATTTGTGCATTAAAT [XGTACX_site4790],11.1 ± 0.78
11,TTCATTTTATTTTAAGTGCATATTTTTATTTTTTTG,8.82 ± 0.099
12,TTTAGTGAGTTTGTTGTGCACTGAAAAAATTACAAT,11.1 ± 0.18
13,TTATCATTTGCCATTGTGCACTTATATGCTCACATT,10.97 ± 0.028
14,TTTGTTATATTTAATACACACATATTATAAACCCAT [CACACA_site3716],7.95 ± 0.59
15,CCACGAGAATATATAGTGCATAATAATTTTTTTTTG,11.1 ± 0.4
16,TGCAATTTAATATGAGTGCATATATTGAGAAAATAC,10.04 ± 0.035
17,GCTAAAAGTATATGCACACACATATAGATGCACATA [CACACA_site6868],10 ± 0.14
18,AAATAATTAGAAATAGTGCACATAATTAAGGGATAC,11.5 ± 0.31
19,TTTTTTAAATTGGTAGTGCAATATGATTGAACAAAA [GTGCAC_site9715],10.9 ± 0.79
20,ACATATTTCCAATAATGTACATACAAAATAAGAATG [XGTACX_site2659],7.82 ± 0.58
21,TAAATATATATCATCACACACACATACATAAATATA [CACACA_site183],7.72 ± 0.47
22,ATAATAAAAAAAAATGCACACATATATATATATATA [CACACA_site8766],9.59 ± 0.47
23,GTATATAATATTAGTGCACACACAAAAATGTACTAA [CACACA_site8112],11.4 ± 0.55
24,ATTTTTGTTATTACATGTACCCATAATTATTATTAA [XGTACX_site3558],8.58 ± 0.75

row,Sequence,gcPBM binding intensity (ln)
1,TTTTTGTTATTATGTGTGCACATATATATATATATA,10.3 ± 0.31
2,TATTTTTGGTTATGTGTGCACTATGAACAACAAAAT,11.4 ± 0.26
3,TTTTTAAAAAAACATACACACAAAAAAAAAAAAAAA [CACACA_site3935],8.11 ± 0.67
4,CTTTTTAAATTAAAATGTACAGAAAAATATTATTAT [XGTACX_site8760],7.72 ± 0.69
5,TTTTTAACGTATAAGGTGCACTGTATATGGTACTCA,11 ± 0.33
6,AAAACACAATTTATTACACACATATATTATAGATTA [CACACA_site6780],7.61 ± 0.68
7,TACATTTTACTTGTTACACACATATAAAATTAACCA [CACACA_site2922],7.82 ± 0.5
8,TTAGTTTATTGGTACTGTACTTTTTTTTTCTCCATT [XGTACX_site8618],8.02 ± 0.33
9,TATAAATATCTGAATTGTACAGGTGAAAAAAAAAAT [XGTACX_site1867],8.04 ± 0.62
10,CTTAAATTAATTTGGGTGCATATATTTGTACACATT [GTGCAC_site9948],10.8 ± 0.53
11,AAAAAATTAAAAATCACACATAAATATATATAAAAA [CACACA_site4192],7.53 ± 0.67
12,TAATGGTGTTCATGTGGTACACTTTATAAATTGGCA [XGTACX_site729],7.9 ± 0.47
13,AATTAAATTACTTATACACACATAAAATGTCTGTAT [CACACA_site997],7.76 ± 0.34
14,TATAATAATATAATGGTGCATGTATATAACCATATA,9.21 ± 0.14
15,TTTTTGTAAAATAAACGTACAAAACAATTGTTCATT [XGTACX_site6537],7.82 ± 0.4
16,TTTTGATATAAATATTAGATTAATAAATAAAAAAAT [CACACA_negctrl_site1635],7.8 ± 0.39
17,AAAAATTAACAAAAGGTGCAATTTATTTATTAACGG,10.3 ± 0.5
18,AAAAAAAAAAAAAAAGTGCATATATAAATATTGTAT [GTGCAC_site9459],10.1 ± 0.18
19,AAATATAATAATACATTGCACATATATTATATATAT [TGCATGCA_negctrl_site611],8.53 ± 0.64
20,TGAATATTTCTATATACACACATATAAATATAAATA [CACACA_site7593],7.55 ± 0.31
21,AAAAATAAATATATATGTACACATATGTATACAATA [XGTACX_site4692],7.65 ± 0.38
22,TTCTTTATTTTTTCTACACACATTAGATATTCAAAG [CACACA_site7624],8.02 ± 0.53
